Measured values as given in the supplement of paper PMC6555819.

How the values were obtained:
Experiment in all cases: PBM binding z-score (relative to random genomic background probes); higher = stronger binding; sequences stand for … in GC…GCGATTGACAGCGTAGAATGAAGG
[1] = tested on: RARb homodimer (NR concentration 270 nM)
How it was run: (§1)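 Probes were double-stranded and carried 34-nt variable regions with direct-repeat seeds, single-nucleotide variants, half-site ablations and random human genomic background sequences, printed on custom Agilent 4×180K protein-binding microarrays. Arrays were incubated 1 h with ligand-free nuclear receptor dimers in PBS pH 7.4, 2% milk, 0.02% Triton X-100, 1 mM DTT, 0.2 mg/mL BSA and 0.4 mg/ml salmon testes DNA. Antibodies against each partner (one per run) detected binding, and scanned fluorescence was regression-normalized. Binding z-scores use the random background probes as reference.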

[2] = tested on: RARg:RXRa (NR concentration 270 nM, RXRa partner concentration 90 nM)
How it was run: as §1

[3] = tested on: RARg homodimer (NR concentration 270 nM)
How it was run: as §1

[4] = tested on: RXRa DBDmut IVT, anti-RXR (DBD mutation: RXRa K156A/R161A, NR concentration 90 nM)
How it was run: as §1

[5] = tested on: RXRa homodimer (NR concentration 180 nM)
How it was run: as §1

[6] = tested on: THRa:RXRa (NR concentration 90 nM, RXRa partner concentration 90 nM)
How it was run: as §1

[7] = tested on: THRa homodimer (NR concentration 90 nM)
How it was run: as §1

[8] = tested on: VDR homodimer (NR concentration 270 nM)
How it was run: as §1

Sequence: CCTACTGGGCCATCAGGTCCTTGATATCAACGTT
- PBM binding z-score [1]: 0.0749
- PBM binding z-score [2]: -0.0484
- PBM binding z-score [3]: 0.0919
- PBM binding z-score [4]: -0.586
- PBM binding z-score [5]: -0.412
- PBM binding z-score [6]: 0.183
- PBM binding z-score [7]: 0.322
- PBM binding z-score [8]: 0.000123

Sequence: ATATGTAGGTTACATCCGGGTCATTCACGCTATG
- PBM binding z-score [1]: 2.82
- PBM binding z-score [2]: 4
- PBM binding z-score [3]: 2.31
- PBM binding z-score [4]: 1.39
- PBM binding z-score [5]: 3.38
- PBM binding z-score [6]: 3.86
- PBM binding z-score [7]: 2.6
- PBM binding z-score [8]: 3.12

Sequence: TTACCAAGGTGAGCTGAGGTCGTTGATCCAACTC
- PBM binding z-score [1]: 1.78
- PBM binding z-score [2]: 1.24
- PBM binding z-score [3]: 1.11
- PBM binding z-score [4]: 0.206
- PBM binding z-score [5]: 1.53
- PBM binding z-score [6]: 4.79
- PBM binding z-score [7]: 1.88
- PBM binding z-score [8]: 2.5

Sequence: CGAACTTGGTCATTGACAGGACAGTGAATAGTAA
- PBM binding z-score [1]: 0.601
- PBM binding z-score [2]: 1.04
- PBM binding z-score [3]: 0.884
- PBM binding z-score [4]: 0.43
- PBM binding z-score [5]: 0.621
- PBM binding z-score [6]: 0.513
- PBM binding z-score [7]: -0.107
- PBM binding z-score [8]: 0.11

Sequence: TGAATGAGGTTAGAAGATCAGGGAACGTTGCAAA
- PBM binding z-score [1]: 0.0495
- PBM binding z-score [2]: 0.98
- PBM binding z-score [3]: 0.936
- PBM binding z-score [4]: -0.437
- PBM binding z-score [5]: 1.17
- PBM binding z-score [6]: 1.13
- PBM binding z-score [7]: -0.107
- PBM binding z-score [8]: -0.169

Sequence: GCTGCTAGGTCAACTGATGGTCAGCTATAGCTCG
- PBM binding z-score [1]: 3.72
- PBM binding z-score [2]: 5.34
- PBM binding z-score [3]: 5.69
- PBM binding z-score [4]: 1.79
- PBM binding z-score [5]: 3.41
- PBM binding z-score [6]: 3.03
- PBM binding z-score [7]: 1.11
- PBM binding z-score [8]: -0.0243

Sequence: CGTCCAAGGTCATAGGAGGTCAGTCAAGACAGAT
- PBM binding z-score [1]: 5.57
- PBM binding z-score [2]: 6.78
- PBM binding z-score [3]: 7.57
- PBM binding z-score [4]: 3.37
- PBM binding z-score [5]: 6.76
- PBM binding z-score [6]: 5.43
- PBM binding z-score [7]: 3.34
- PBM binding z-score [8]: 4.33

Sequence: ATCTCTCGGTAAAGATAGTTCAGTGAATGCAAAT
- PBM binding z-score [1]: 1.07
- PBM binding z-score [2]: 0.757
- PBM binding z-score [3]: 0.753
- PBM binding z-score [4]: -0.259
- PBM binding z-score [5]: 0.154
- PBM binding z-score [6]: 0.376
- PBM binding z-score [7]: 0.031
- PBM binding z-score [8]: 0.334

Sequence: TAGACTAGGTCATGCGGGCCAGTATAGTGTCGGC
- PBM binding z-score [1]: 2.66
- PBM binding z-score [2]: 3.38
- PBM binding z-score [3]: 4.13
- PBM binding z-score [4]: 0.0121
- PBM binding z-score [5]: 2.73
- PBM binding z-score [6]: 2.84
- PBM binding z-score [7]: 0.705
- PBM binding z-score [8]: 0.756

Sequence: GCTGCTAGGTCAGGTTGGTCAGTTAACGGGTACG
- PBM binding z-score [1]: 2.75
- PBM binding z-score [2]: 2.59
- PBM binding z-score [3]: 3.38
- PBM binding z-score [4]: 0.795
- PBM binding z-score [5]: 1.02
- PBM binding z-score [6]: 2.03
- PBM binding z-score [7]: 1.2
- PBM binding z-score [8]: 0.71

Sequence: AATACAGGGTCACTAGACCAGAGTAGGTACGAAT
- PBM binding z-score [1]: 2.96
- PBM binding z-score [2]: 4.98
- PBM binding z-score [3]: 4.81
- PBM binding z-score [4]: 2.68
- PBM binding z-score [5]: 5.91
- PBM binding z-score [6]: 3.24
- PBM binding z-score [7]: 1.08
- PBM binding z-score [8]: 2.54

Sequence: ACTATTAGTTGAGACGAGAGCAACCGATAGGTTG
- PBM binding z-score [1]: -0.441
- PBM binding z-score [2]: 0.044
- PBM binding z-score [3]: 0.359
- PBM binding z-score [4]: -0.00279
- PBM binding z-score [5]: 0.11
- PBM binding z-score [6]: -0.0893
- PBM binding z-score [7]: -0.555
- PBM binding z-score [8]: -0.215

Sequence: TCGTGTAGATCAAGCAGGTTAAGAAAGCCTGAGT
- PBM binding z-score [1]: -0.0651
- PBM binding z-score [2]: -0.125
- PBM binding z-score [3]: -0.344
- PBM binding z-score [4]: 0.445
- PBM binding z-score [5]: 0.247
- PBM binding z-score [6]: 0.168
- PBM binding z-score [7]: -0.744
- PBM binding z-score [8]: -0.0255

Sequence: AGAATGAGGTTATACGTAGATTAGGGAAGAAAGT
- PBM binding z-score [1]: 0.89
- PBM binding z-score [2]: 1.67
- PBM binding z-score [3]: 1.05
- PBM binding z-score [4]: 1.49
- PBM binding z-score [5]: 2.3
- PBM binding z-score [6]: 2.27
- PBM binding z-score [7]: 0.694
- PBM binding z-score [8]: 1.09

Sequence: CGTCCAAGGTCAGCAGGTTAGTGAAAGCGACGTG
- PBM binding z-score [1]: 4
- PBM binding z-score [2]: 5.37
- PBM binding z-score [3]: 6.05
- PBM binding z-score [4]: 2.64
- PBM binding z-score [5]: 4.17
- PBM binding z-score [6]: 3.57
- PBM binding z-score [7]: 2.06
- PBM binding z-score [8]: 1.76

Sequence: AGAACGCGGGCACGCTGAGTTGATAGCAGAGTAG
- PBM binding z-score [1]: -0.459
- PBM binding z-score [2]: 0.0245
- PBM binding z-score [3]: 0.351
- PBM binding z-score [4]: -0.368
- PBM binding z-score [5]: 0.141
- PBM binding z-score [6]: -0.476
- PBM binding z-score [7]: -1.01
- PBM binding z-score [8]: 0.0842

Sequence: TCGAGTAGGTTAGGCGCATTCAGAATGGCGTCGA
- PBM binding z-score [1]: -0.314
- PBM binding z-score [2]: -0.45
- PBM binding z-score [3]: -0.527
- PBM binding z-score [4]: -0.0106
- PBM binding z-score [5]: -0.118
- PBM binding z-score [6]: -0.415
- PBM binding z-score [7]: -0.996
- PBM binding z-score [8]: -0.809

Sequence: ATACCAAGGTGATCGTGAGGTCGATGATACTAAC
- PBM binding z-score [1]: 1.82
- PBM binding z-score [2]: 2.16
- PBM binding z-score [3]: 1.22
- PBM binding z-score [4]: 0.391
- PBM binding z-score [5]: 1.36
- PBM binding z-score [6]: 3.09
- PBM binding z-score [7]: 1.95
- PBM binding z-score [8]: 1.21

Sequence: TCTGCTAGGTCATTTGGTCAGCTAACGAGCTGCC
- PBM binding z-score [1]: 2.97
- PBM binding z-score [2]: 3.84
- PBM binding z-score [3]: 4.17
- PBM binding z-score [4]: 2.58
- PBM binding z-score [5]: 2.34
- PBM binding z-score [6]: 2.42
- PBM binding z-score [7]: 0.658
- PBM binding z-score [8]: 1.49

Sequence: CAAACTAGTTCACAGAGGTCAAAGTCCGTGCGTA
- PBM binding z-score [1]: 4.92
- PBM binding z-score [2]: 6.03
- PBM binding z-score [3]: 5.68
- PBM binding z-score [4]: 3.93
- PBM binding z-score [5]: 6.83
- PBM binding z-score [6]: 4.01
- PBM binding z-score [7]: 1.93
- PBM binding z-score [8]: 7.92

Sequence: TCTATTAGTTGATTGGGGCAACCGAAACAGCGGA
- PBM binding z-score [1]: 0.682
- PBM binding z-score [2]: 0.564
- PBM binding z-score [3]: 0.336
- PBM binding z-score [4]: 1.34
- PBM binding z-score [5]: 0.882
- PBM binding z-score [6]: 0.545
- PBM binding z-score [7]: 0.527
- PBM binding z-score [8]: 0.77

Sequence: GGAACGAGGGCAAAGTTGATAGCGTCTGTCGACG
- PBM binding z-score [1]: 1.32
- PBM binding z-score [2]: 2.22
- PBM binding z-score [3]: 1.75
- PBM binding z-score [4]: 2.69
- PBM binding z-score [5]: 2.17
- PBM binding z-score [6]: 1.38
- PBM binding z-score [7]: -0.194
- PBM binding z-score [8]: 1.43

Sequence: AATACAGGGTCATCGTAGGCCAGATTACGCACAG
- PBM binding z-score [1]: 3.54
- PBM binding z-score [2]: 5.85
- PBM binding z-score [3]: 4.96
- PBM binding z-score [4]: 3.82
- PBM binding z-score [5]: 6.58
- PBM binding z-score [6]: 4.42
- PBM binding z-score [7]: 1.56
- PBM binding z-score [8]: 3.35

Sequence: TCATATAGCTAAAAGGTGAAAGTCGGTGTGGTAA
- PBM binding z-score [1]: 1.42
- PBM binding z-score [2]: 0.817
- PBM binding z-score [3]: 0.551
- PBM binding z-score [4]: 0.962
- PBM binding z-score [5]: 1.4
- PBM binding z-score [6]: 0.958
- PBM binding z-score [7]: 0.0793
- PBM binding z-score [8]: -0.201

Sequence: CTCGAATGGTCGTGCTCAGGTGAGTATACCAAAC
- PBM binding z-score [1]: 0.249
- PBM binding z-score [2]: -0.157
- PBM binding z-score [3]: -0.12
- PBM binding z-score [4]: -0.0041
- PBM binding z-score [5]: -0.189
- PBM binding z-score [6]: 1.11
- PBM binding z-score [7]: 0.835
- PBM binding z-score [8]: -0.378

Sequence: ATCGAAAGGTCGTGAGGTCAGTATACAGAAAGGC
- PBM binding z-score [1]: 4.83
- PBM binding z-score [2]: 6.17
- PBM binding z-score [3]: 5.53
- PBM binding z-score [4]: 2.13
- PBM binding z-score [5]: 6.57
- PBM binding z-score [6]: 4.25
- PBM binding z-score [7]: 3.19
- PBM binding z-score [8]: 3.51

Sequence: ATCGAAAGGTCGAAGGTGAGTATTCCCACCCGAA
- PBM binding z-score [1]: 2.4
- PBM binding z-score [2]: 4.36
- PBM binding z-score [3]: 3.76
- PBM binding z-score [4]: 1.17
- PBM binding z-score [5]: 5.41
- PBM binding z-score [6]: 2.13
- PBM binding z-score [7]: 0.00651
- PBM binding z-score [8]: 0.282

Sequence: ACTTACGAGTCAACGAGGTTATAGCACGCGTATA
- PBM binding z-score [1]: 0.874
- PBM binding z-score [2]: 1.07
- PBM binding z-score [3]: 0.785
- PBM binding z-score [4]: 0.637
- PBM binding z-score [5]: 1.59
- PBM binding z-score [6]: 2.04
- PBM binding z-score [7]: 0.474
- PBM binding z-score [8]: 0.877

Sequence: TCAGACACGTGAAGGTAACTCAGGTACGCAGTCG
- PBM binding z-score [1]: 0.104
- PBM binding z-score [2]: 0.176
- PBM binding z-score [3]: 0.219
- PBM binding z-score [4]: 1.06
- PBM binding z-score [5]: 0.661
- PBM binding z-score [6]: 1.21
- PBM binding z-score [7]: -0.125
- PBM binding z-score [8]: 0.218
